Reference: PubChem BioAssay (NCATS)
“And” between values parts separate entries of the source, which are not always exact repeats. Equal values may be shown once. Inconclusive results are not listed. The source made the active and inactive calls. Calls follow the shape of the dose curve; as a rule, active = well fitted inhibition curve with a large enough effect; inconclusive = small, poorly fitted or top-dose-only effect; inactive = flat fitted curve, though single readings scatter.

tested on: KB-3-1; test: Cytotoxic Profiling of Annotated Libraries Using Quantitative High-Throughput Screening (AID 1296008); details: Five cell lines viability, CellTiter-Glo ATP luminescence, 48-72 h; max response: hits give low values; also: nearly all actives have a fitted effect of over 60% in size
Description: Cell-based phenotypic screening is a commonly used approach to discover biological pathways, novel drug targets, chemical probes and high-quality hit-to-lead molecules. Many hits identified from high-throughput screening campaign are ruled out through a series of follow-up potency, selectivity/specificity, and cytotoxicity assays. Prioritization of molecules with little or no cytotoxicity for a more in-depth downstream evaluation influence the future direction of projects, so cytotoxicity profiling of the screening libraries at early stage is essential for increasing the likelihood of candidate success. […] For the annotated library, we also examined the primary targets and mechanistic pathways regularly associated with cell death. To our knowledge, this is the first study to use high-throughput screening to profile large libraries for cytotoxicity assessment in both normal and cancer cell lines. In summary, the results generated here constitutes a valuable resource for the scientific community and provides insight on identifying cytotoxic compounds with particular mechanisms of action, and prioritizing compounds with suitable cytotoxicity profile for further evaluation.
A pintool (Kalypsys) was used to transfer 23 nL of compound solution to the 1536-well assay plates. After 48 or 72 hr incubation at 37 degree Celsius, 5% CO2 and 95% humidity, 2.5 uL of CellTiter-Glo (Promega) was dispensed into each well using a dispenser (Aspect Automation, St. Paul, MN) with solenoid valves (Lee Valves, Westbrook CT). Plates were left at room temperature for 10 min before imaging the ATP-coupled luminescence using a ViewLux microplate imager (PerkinElmer, Waltham, MA).
% is scaled to controls: 0 for no effect and ±100 for the full control effect; potency is read from the fitted curve at half-maximal effect.

SMILES | outcome | max response | Potency
O=C1N(c2ccccc2)c2ccccc2C1(Cc1ccncc1)Cc1ccncc1 | inactive | 0.123% (inactive) | 
CN(Cc1cnc2nc(N)nc(N)c2n1)c1ccc(C(=O)N[C@@H](CCC(=O)O)C(=O)O)cc1 |  |  | 37.2 nM (active)
COc1ccccc1OCCNCC(O)COc1cccc2[nH]c3ccccc3c12 (stereo not given) |  | 1.19% (inactive) and -0.545% (inactive) | 
Cc1ccccc1N1C(=O)c2cc(S(N)(=O)=O)c(Cl)cc2NC1C (stereo not given) |  | 2.47% (inactive) and -15% (inactive) and -2.37% (inactive) | 
O=C(CCCN1CCC(O)(c2ccc(Cl)cc2)CC1)c1ccc(F)cc1 |  | 1.13% (inactive) | 
O=C(c1ccc(OCCN2CCCCC2)cc1)c1c(-c2ccc(O)cc2)sc2cc(O)ccc12 |  | -14.1% (inactive) and -7.5% (inactive) | 
CN(C)CCOC(c1ccccc1)c1ccccc1 | inactive | 4.19% (inactive) and -2.75% (inactive) | 
CC1(CN2CCC(n3c(=O)[nH]c4ccccc43)CC2)OCc2ccccc2-n2cccc21 (stereo not given) |  | -2.15% (inactive) and -10% (inactive) | 
C[C@](N)(Cc1ccc(O)c(O)c1)C(=O)O |  | -5.5% (inactive) and -5.11% (inactive) | 
CCOC(=O)Nc1ccc(NCc2ccc(F)cc2)nc1N |  | -2.17% (inactive) and -13.9% (inactive) and -5.9% (inactive) | 
COc1ccc2[nH]cc(CCNC(C)=O)c2c1 |  | 5.26% (inactive) and 4.62% (inactive) | 
CN(CCOc1ccc(NS(C)(=O)=O)cc1)CCc1ccc(NS(C)(=O)=O)cc1 |  | -3.43% (inactive) | 
NCCCCCC(=O)O |  | 14.6% (inactive) and 4.29% (inactive) | 
CCc1cccc2c3c([nH]c12)C(CC)(CC(=O)O)OCC3 (stereo not given) |  | -15.8% (inactive) and -6.31% (inactive) | 
CC(C)NCC(O)COc1ccc(CCOCC2CC2)cc1 (stereo not given) |  | 1.84% (inactive) | 
C[C@H]1c2cccc(O)c2C(O)=C2C(=O)[C@]3(O)C(O)=C(C(N)=O)C(=O)[C@@H](N(C)C)[C@@H]3[C@@H](O)[C@@H]21 |  | 10.8% (inactive) and -8.7% (inactive) | 
Clc1ccc2nsnc2c1NC1=NCCN1 |  | -0.508% (inactive) and 0.187% (inactive) | 

SMILES | outcome | max response | Potency
Cn1ccc2cc3c(cc21)CCN3C(=O)Nc1cccnc1 |  | 29.1% (inactive) and 8.13% (inactive) | 
Cc1cc(C(C)(C)C)c(O)c(C)c1CC1=NCCN1 |  | 1.72% (inactive) and -15.7% (inactive) | 
Cc1ccc(C(=O)Nc2ccc(S(=O)(=O)O)c3cc(S(=O)(=O)O)cc(S(=O)(=O)O)c23)cc1NC(=O)c1cccc(NC(=O)Nc2cccc(C(=O)Nc3cc(C(=O)Nc4ccc(S(=O)(=O)O)c5cc(S(=O)(=O)O)cc(S(=O)(=O)O)c45)ccc3C)c2)c1 |  | 9.63% (inactive) and 6.6% (inactive) | 
CC(C)NCC(O)c1ccc(O)c(O)c1 (stereo not given) |  | 0.229% (inactive) | 
Nc1ccn([C@H]2CC[C@@H](CO)O2)c(=O)n1 | inactive | -19.7% (inactive) | 
NCCc1cnc[nH]1 | inactive | -8.33% (inactive) | 
Cn1c(=O)c2c(ncn2C)n(C)c1=O |  | 3.75% (inactive) | 
CNCCCC12CCC(c3ccccc31)c1ccccc12 |  | 3.46% (inactive) | 
Cc1ccc(-c2cc(C(F)(F)F)nn2-c2ccc(S(N)(=O)=O)cc2)cc1 | inactive | -4.37% (inactive) and -12.4% (inactive) | 
COc1nc(C)nc(Cl)c1NC1=NCCN1 |  | 11.6% (inactive) and 7.19% (inactive) | 
CN1C(C(=O)Nc2ccccn2)=C(O)c2ccccc2S1(=O)=O |  | -1.54% (inactive) and -11.4% (inactive) | 
N[C@@H](Cc1c[nH]c2ccc(O)cc12)C(=O)O |  | 5.77% (inactive) and -8.69% (inactive) | 
CN(C)C(=N)N=C(N)N |  | -1.82% (inactive) and 7.62% (inactive) | 
CC1COc2c(N3CCN(C)CC3)c(F)cc3c(=O)c(C(=O)O)cn1c23 (stereo not given) | inactive | 21.2% (inactive) | 
COc1ccccc1N1CCN(CC(O)COc2cccc3ccccc23)CC1 (stereo not given) |  | 9.55% (inactive) | 
Nc1c2c(nc3ccccc13)CCCC2 | inactive |  | 
CN1CCC(=C2c3ccccc3C=Cc3ccccc32)CC1 |  | 25.1% (inactive) and -12.3% (inactive) | 
